From PubChem BioAssay AID485297 (National Center for Advancing Translational Sciences (NCATS), 2010)
The campaign covered roughly 320,000 compounds. About 9,100 (2.8%) were called active. Inconclusive results (about 3%) are left out. The call rests on the fitted dose curve; in most records, active means well fitted activation curve with a large enough effect; inconclusive means small, poorly fitted or top-dose-only effect; inactive means no such curve, though single readings can be large or run the other way. This excerpt belongs to a sample that is enriched for actives.

Assay: qHTS Assay for Rab9 Promoter Activators; further: nearly all actives have a fitted effect of over 60% in size; on activation, negative = inhibition: % of control where 0% means no effect
Settings: Huh7 Rab9 promoter-luciferase reporter, luminescence, 24 h; series mostly up to 9.22 µM; activation, negative = inhibition: at the top concentration
How it was run: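 Measured in stably transfected Huh7 cells bearing a Rab9 promoter–luciferase construct: 24 h compound treatment at 37 °C, followed by luminescence detection.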
Potency means the concentration at half of the fitted maximal effect.

Row | SMILES | activation, negative = inhibition | Potency
1 | CCn1c(=S)sc2c(=O)n(CC(=O)Nc3ccc(OC)cc3)c(C)nc21 | 3.7% (inactive) | 
2 | Nc1nnc(SCC(=O)NCC(=O)Nc2ccc(F)c(F)c2F)s1 | -1.9% (inactive) | 
3 | Cc1ccc(NC(=O)c2cccc(S(=O)(=O)N3CCCc4ccccc43)c2)nc1 | 0.722% (inactive) | 
4 | Cc1ccc(NC(=O)CN(C)CC(=O)Nc2cccc(F)c2)cc1[N+](=O)[O-] | -18.7% (inactive) | 
5 | O=C(CN1CCN(S(=O)(=O)c2cccc(Cl)c2)CC1)N1CCCCC1 | -2.8% (inactive) | 
6 | O=C(CN1CCC(O)(c2cccc(C(F)(F)F)c2)CC1)NCCc1ccccc1 | -1.32% (inactive) | 
7 | CN(Cc1ccccc1)C(=O)COc1ccccc1 |  | 2.24 µM (active)
8 | CC1(C)CC(=O)C=C(c2ccc(Cl)c(C(F)(F)F)c2)C1 | -1.53% (inactive) | 
9 | C=CCSc1ccc(S(=O)(=O)N2CCN(C)CC2)cn1 | -0.521% (inactive) | 
10 | COc1ccccc1OCC(=O)Nc1c2c(nn1-c1ccc(F)cc1)CS(=O)(=O)C2 | 4.13% (inactive) | 
11 | O=C(NCCCc1ccccc1)c1cc(COc2c(F)cccc2F)on1 | 24.9% (inactive) | 
12 | COc1ccc(OC)c(CN2CCN(C(=O)CNC(=O)c3cc(C)cc(C)c3)CC2)c1 | -0.729% (inactive) | 
13 | Cc1sc2ncnc(N3CCC(C(=O)Nc4ccc(F)cc4Cl)CC3)c2c1C | -1.62% (inactive) | 
14 | Cc1cc(N)n2nc(-c3ccc(C(C)(C)C)cc3)cc2n1 |  | 2.51 µM (active)
15 | Cc1cccc(C)c1NC(=O)CN(C)C(=O)CCC(=O)c1ccccc1 | 1.5% (inactive) | 
16 | COc1ccc(-c2csc(Cc3nc(O)cs3)n2)cc1 |  | 1 µM (active)
17 | Nc1cc(N)nc(SCC(=O)Nc2cccc(S(=O)(=O)N3CCCCC3)c2)n1 | -1.91% (inactive) | 
18 | Cc1cc(C)cc(-c2nnc(SCC(=O)NC3CC3)o2)c1 | 0.777% (inactive) | 
19 | CC(=O)NC(c1cccs1)c1cc(Br)c2cccnc2c1O (stereo not given) | -37.8% (inactive) | 
20 | Cc1cc(C(=O)COC(=O)CNC(=O)c2ccc(F)cc2)c(C)n1Cc1ccco1 |  | 3.16 µM (active)
21 | O=C(OCc1ccc(Br)cc1)c1cccc(-c2nnc(-c3ccccc3)o2)c1 |  | 3.55 µM (active)
22 | COc1ccc(CNC(=O)COc2ccccc2C(=O)c2cnn(-c3ccccc3)c2)cc1OC | 21.1% (inactive) | 

Row | SMILES | activation, negative = inhibition | Potency
23 | Cc1nn(Cc2ccccc2)c(C)c1C(=O)NCCCN1CCCC1=O | -2.83% (inactive) | 
24 | COc1ccccc1C(=O)NC(CCSC)C(=O)N1CCN(C(C)=O)CC1 (stereo not given) | -1.78% (inactive) | 
25 | Cc1ccc(NC(=O)Cc2nc(COC(=O)C(C)NS(=O)(=O)c3ccc(C)cc3)cs2)cc1 (stereo not given) | 8.45% (inactive) | 
26 | COc1ccc(/C=N/NC(=O)c2ccc3c(c2)OCCO3)c(OC)c1 | 1.01% (inactive) | 
27 | COc1ccc(NS(=O)(=O)c2cc(NC(=O)COc3ccccc3F)ccc2OC)cc1 | 1.94% (inactive) | 
28 | COc1ccc(S(=O)(=O)N2CCOCC2)cc1NC(=O)Cc1c(F)cccc1Cl | 0.109% (inactive) | 
29 | CCCCNC(=O)C(=O)c1ccccc1NC(C)=O | 5.62% (inactive) | 
30 | O=c1[nH]c2cccnc2n(CCNc2ncc(C(F)(F)F)cc2Cl)c1=O | -2.72% (inactive) | 
31 | CCCCN(C(=O)C1=NN(c2cc(C)ccc2C)C(=O)CC1)c1c(N)n(CCC)c(=O)[nH]c1=O | 0.441% (inactive) | 
32 | CC(C)(C)n1ncc2c(=O)n(Cc3c(Cl)cccc3Br)cnc21 | -2.66% (inactive) | 
33 | COc1ccc(CNc2nccs2)cc1 | 22.9% (inactive) | 
34 | Cc1ccc(OCCC(=O)Nc2ccc(S(=O)(=O)Nc3nccs3)cc2)cc1 | -11.6% (inactive) | 
35 | COc1ccccc1S(=O)(=O)NCc1ccc(C(=O)N(C)Cc2ccc(F)cc2)cc1 | 2.36% (inactive) | 
36 | O=C(/C=C/c1cccc([N+](=O)[O-])c1)OCC(=O)N1CCOCC1 | -2.78% (inactive) | 
37 | COc1ccc(/C=N/Nc2ccccc2C(=O)O)cc1 |  | 0.0891 µM (active)
38 | O=C(Nc1ccc(NC(=O)c2cccs2)cn1)c1ccco1 |  | 0.316 µM (active)
39 | O=c1cc(Cn2nnc(-c3ccc(Cl)cc3)n2)nc2sccn12 | 1.42% (inactive) | 
40 | Cc1[nH][nH]c(=O)c1N=Nc1ccccc1 | 12% (inactive) | 
41 | O=C(CN1CCCSc2ccccc21)N1CCN(S(=O)(=O)c2cccc(F)c2)CC1 | -7.54% (inactive) | 
42 | O=C(COC(=O)Cc1ccc(Br)cc1)Nc1ccc(N2CCOCC2)cc1 | -3.87% (inactive) | 
43 | CCCc1cc(C(=O)Nc2ccc(C(=O)OC)cc2)cs1 | 24.7% (inactive) | 
44 | Cc1ccc(C)c(C(=O)COC(=O)Cn2[nH]c(=O)c3ccccc3c2=O)c1 | 0.526% (inactive) | 

Row | SMILES | activation, negative = inhibition | Potency
45 | COC(=O)CSc1nc(C)c2ccc(OC)cc2n1 | 0.128% (inactive) | 
46 | COc1cccc(-c2cc(C(=O)N3CCN(c4ccccc4OC)CC3)no2)c1 | 0.153% (inactive) | 
47 | COc1ccccc1CNS(=O)(=O)c1cc(C(=O)NCc2ccccn2)c(Cl)cc1Cl | -2.2% (inactive) | 
48 | COc1ccc(Oc2c(Cl)cnn(-c3ccccc3)c2=O)cc1 | -8.14% (inactive) | 
49 | CC(C)(Oc1ccc(Cl)cc1)C(=O)OCC(=O)NCCc1ccc(S(N)(=O)=O)cc1 | -3.15% (inactive) | 
50 | O=C(O)/C(=C/c1cccnc1)NC(=O)c1ccccc1 | 2.06% (inactive) | 
51 | COc1cccc(NC(=O)CN(C)CC(=O)c2c(N)n(Cc3ccccc3)c(=O)n(C)c2=O)c1 | 1.65% (inactive) | 
52 | COCCN1CCN(C(=O)c2cc(COc3ccc(F)cc3Cl)on2)CC1 | 4.22% (inactive) | 
53 | O=C(CN1C(=O)c2ccccc2S1(=O)=O)NC1CCCCC1 | 15% (inactive) | 
54 | CCN(CC)S(=O)(=O)c1ccc(-c2cn3ccc(C)cc3n2)cc1 |  | 2.24 µM (active)
55 | O=C(Nc1cccc(Cl)c1)Nc1nnc(-c2ccccc2)o1 | -0.239% (inactive) | 
56 | O=C(NC(=S)Nc1ccc(Cl)cc1Cl)C1CC1 |  | 2.82 µM (active)
57 | O=C(/C=C\c1cn(-c2ccccc2)nc1-c1cccs1)N1CCOCC1 | -2.01% (inactive) | 
58 | C(=N\Nc1ccc2ccccc2n1)/c1ccc2c(c1)OCO2 |  | 0.1 µM (active)
59 | COc1cccc(CC(=O)Nc2ccc(-c3csc(C)n3)cc2)c1 | 4.45% (inactive) | 
60 | CC1CCc2sc(C(=O)NCC(c3ccco3)N3CCCCC3)cc2C1 (stereo not given) | -7.28% (inactive) | 
61 | COc1ccc2ccn(C)c2c1 | -0.692% (inactive) | 
62 | Cc1ccc(C(=O)COc2cccc(NC(=O)c3ccco3)c2)cc1 | -4.08% (inactive) | 
63 | O=C(Cn1ncc(N2CCCC2)c(Br)c1=O)c1ccc(Cl)cc1 |  | 1.41 µM (active)
64 | O=C(Nc1nnc(-c2ccccc2F)s1)c1ccccc1F |  | 0.708 µM (active)
65 | COc1ccc(CN2C(=O)C(C)S/C2=N/N=C/c2ccco2)cc1 (stereo not given) |  | 2.82 µM (active)
